# Assay outcomes deposited in PubChem BioAssay by National Center for Advancing Translational Sciences (NCATS).
# Rows were chosen to be rich in hits. Some 2.2% of all compounds tested hit in one or more screens of this group.
# PI4K2A block: qHTS for small molecular inhibitors of PI4K2A | hit rate 0.13% among 420,000 | purified PI4K2A, ADP-Glo luminescence, 1 h; stronger effect = lower value | activity change, negative = inhibition, % at 76.9 µM | Phosphatidylinositol 4-kinase type 2-alpha (Homo sapiens), Q9BTU6; in the data active = activity change below about -50%; inconclusive = mostly about -30% to -49%
#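 ADP-Glo luminescence measured ADP generated by PI4K2A enzyme (4 ug/mL before mixing) with 1.2 mM PI substrate (pre-mix) and 300 microM ATP (pre-mix). Tris pH7.5 buffer with MgCl2, Triton X-100; 1 h reaction at ambient temperature.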
# A549 viability: Nrf2 qHTS screen for inhibitors: counterscreen for cytotoxicity; hit rate 0.16% among 390,000; A549 ARE-Fluc cells, CellTiter-Fluor viability, 18-24 h; Potency, µM (titrated, usually from 46 µM), most hits filed as inhibitors; AID 504648, 2011
#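 A549 ARE_Fluc cells in 5% FBS OPTI-MEM were exposed to compounds in concentration-response for 18-24 h at 37 deg C. Viability was read by CellTiter-Fluor fluorescence (Ex 405/Em 525) after 30 min, before the luciferase read.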
# miR-21 reporter: qHTS Assay for Modulators of miRNAs and/orActivators of miR-21; 340,000 tested, under 10 active; AID 2288, 2010; Potency, µM (doses to about 38.3 µM), hits mostly activators; HeLa miR-21 FLuc reporter, luciferase, 48 h;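 also: miR-21 action dims this reporter so a rising signal means less miR-21 action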
#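 Compounds were titrated across several concentrations (up to approximately 40 uM) and incubated 48 hours with HeLa miR-21-FLuc reporter cells (miR-21 target sequence downstream of FLuc, endogenous miR-21). Readout was firefly luciferase luminescence after lytic detection reagent.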
# Nrf2 activator: qHTS of Nrf2 Activators. AREc32 ARE-luciferase reporter (MCF7-derived line), luminescence, 24 h. Potency, µM (series often up to 46.1 µM), hits mostly activators. hit rate 0.31% among 410,000; also: nearly all actives have a fitted effect of over 65% in size
#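 Nrf2 activation is followed as ARE-luciferase induction in the AREc32 line after one day of compound treatment; luminescence is read with Steady-Glo.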
# Nrf2 inh: Nrf2 qHTS screen for inhibitors; A549 ARE-Fluc reporter, luciferase luminescence, 18-24 h; Potency, µM (doses to about 46 µM), actives largely listed as inhibitors; hit rate 2.1% among 360,000; also: nearly all actives have a fitted effect of over 60% in size
#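 Quantitative HTS in A549 cells stably bearing an antioxidant response element-firefly luciferase construct. Inhibition of Nrf2-driven transcription was scored by luminescence after 18-24 h of compound exposure at 37 °C.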
# GALK inhibitor: qHTS Assay for Inhibitors of Human Galactokinase (GALK). P51570. Potency, µM (highest dose often 57.5 µM), hits mostly inhibitors. Purified GALK, Kinase-Glo residual ATP luminescence. hit rate 0.007% among 270,000
# Target sequence (P51570 whole entry, looked up): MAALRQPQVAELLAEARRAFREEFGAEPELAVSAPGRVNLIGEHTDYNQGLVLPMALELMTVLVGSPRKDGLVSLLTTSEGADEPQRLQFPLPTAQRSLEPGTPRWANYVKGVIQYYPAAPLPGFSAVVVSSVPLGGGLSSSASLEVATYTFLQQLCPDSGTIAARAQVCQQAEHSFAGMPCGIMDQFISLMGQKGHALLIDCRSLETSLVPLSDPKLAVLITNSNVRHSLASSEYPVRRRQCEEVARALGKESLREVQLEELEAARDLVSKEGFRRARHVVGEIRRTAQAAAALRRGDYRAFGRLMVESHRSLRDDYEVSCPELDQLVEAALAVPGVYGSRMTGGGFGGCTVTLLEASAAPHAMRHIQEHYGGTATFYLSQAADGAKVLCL
#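 Luminescence from leftover ATP (Ultra-Glo luciferase/luciferin) served as read-out after a 1 h room-temperature reaction of 5 nM GALK with 35 uM ATP and 100 uM galactose.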
# Numbers stand for hits; . = inactive; ? = inconclusive; / = no result shown; [ ] = another dose, or the depositor's remark. Unless noted, calls follow the shape of the dose curve; as a rule, active = well fitted curve in the direction sought with a large enough effect; inconclusive = small, poorly fitted or top-dose-only effect, or another doubt; inactive = no such curve, though single readings can be large; an effect the other way counts as inactive or inconclusive.
SMILES,PI4K2A block,A549 viability,miR-21 reporter,Nrf2 activator,Nrf2 inh,GALK inhibitor
CN(CCC#N)C(=O)COC(=O)c1c2c(nc3ccccc13)/C(=C\c1ccco1)CC2,-52,.,/,.,?,/
COc1cc2c(cc1OC)C(c1ccc(-c3cc(Cl)ccc3Cl)o1)=NCC2,.,?,.,.,16.4µM,.
COC(=O)[C@]12C[C@H](CC(=O)N3CCSCC3)C(=O)N(Cc3cccc4ccccc34)C1=C[C@H](COCc1ccccc1)O[C@@H]2C,.,/,/,/,/,/
OCCCc1nc2n(n1)C(c1cccs1)C=C(c1ccccc1)N2 (stereo unspecified),/,/,.,/,/,.
CC(=O)c1c(C)[nH]c(C(=O)OCC(=O)Nc2ccc(C)cc2[N+](=O)[O-])c1C,.,.,.,.,5.8µM,.
COC(=O)c1cc(C(C)c2ccccc2O)n2ccccc12 (stereo unspecified),.,/,/,/,/,/
c1ccc(Cn2c(SC3CCCCC3)nnc2-c2cccnc2)cc1,.,/,/,/,/,/
Cc1ccc(-c2noc(CSc3nnc(Cc4ccccc4)n3-c3cccc(C)c3)n2)cc1,.,?,.,.,26µM,.
O=C1CCc2cc(S(=O)(=O)Nc3cccc(-c4ccccc4)c3)ccc2N1,/,.,/,/,?,/
CC(C)ON([C@@H](C(=O)NO)C(C)C)S(=O)(=O)c1ccc(-c2ccccc2)cc1,.,/,/,/,/,/
Cc1ccc(C(=O)Nc2ccccc2N2CCCCC2)cc1[N+](=O)[O-],.,.,.,.,12µM,.
CC(C)(C)OC(=O)NCCCCCNC(=O)c1[nH]cnc1C(=O)Nc1cccc(Cl)c1,.,?,/,.,20.6µM,/
CCCCn1c(NC(=O)c2ccccc2Cl)c(C#N)c2nc3ccccc3nc21,.,?,?,.,13µM,.
CCC(C)N(C(=O)CSc1nc(-c2cccs2)nc2ccccc12)C1CCS(=O)(=O)C1 (stereo unspecified),.,?,/,.,8.2µM,/
Cc1noc(C)c1-c1cccc(-c2nn3c(=O)cc(N4CCNCC4)nc3s2)c1,/,.,/,/,.,/
COc1cc(NC(=O)CCCSc2nc(-c3ccco3)cc(C(F)(F)F)n2)cc(OC)c1OC,.,.,.,.,?,.
CCCC(=O)NC(=S)Nc1cccc(NC(=O)c2ccccc2)c1,.,.,.,.,?,.
COc1ccc(Cn2nnnc2CN(Cc2cc3ccc(C)cc3[nH]c2=O)C2CCCC2)cc1,.,?,.,.,21µM,.
CN1CCN(CC(=O)Nc2ccccc2[N+](=O)[O-])CC1,.,.,.,.,.,.
COc1ccc(NC(=O)CSc2ccc3ccccc3c2)cc1S(=O)(=O)N1CCCCC1,.,.,.,.,7.3µM,.
CC(=O)OCC(=O)Nc1cc(C#N)cc(NC(=O)COC(C)=O)c1Cl,.,/,/,/,/,/
CCOC(=O)C1=C(CS(=O)(=O)c2ccc(C)cc2)NC(=O)NC1c1ccc(C(C)C)cc1 (stereo unspecified),.,?,?,.,18µM,/
CCCc1ccc(C2C3=C(CC(C)(C)CC3=O)NC3=C2C(=O)c2ccccc23)cc1 (stereo unspecified),.,?,?,.,8.2µM,.
Nc1c(C(=O)NC2CC2)sc2nc3c(c(-c4ccco4)c12)CC/C3=C/c1ccco1,-74.0,?,.,.,.,.
CCc1ccc(NC(=O)C2=CC(c3ccc(OC)c(OC)c3)=NS(=O)(=O)N2C)cc1,.,.,.,.,23µM,/
SMILES,PI4K2A block,A549 viability,miR-21 reporter,Nrf2 activator,Nrf2 inh,GALK inhibitor
COCCN(Cc1cc2cc(C)cc(C)c2nc1Cl)C(=O)Nc1ccccc1,.,.,.,.,.,.
NS(=O)(=O)c1ccc(Cc2ncc(C(F)(F)F)cc2Cl)s1,.,?,.,.,21µM,.
COc1ccc(C(=O)Nc2nc(-c3ccc([N+](=O)[O-])cc3)c(-c3ccccc3)s2)cc1,.,.,/,.,13µM,/
Cc1ccc(COC(=O)c2cccc(S(=O)(=O)N3CCCCCC3)c2)cc1,.,.,/,.,.,/
COC(=O)[C@]1(C#N)CC(=O)N(Cc2ccc(Cl)cc2)[C@@H]1c1ccccc1,.,/,/,/,/,/
CC[N+](CC)(CC)CCOc1cccc(OCC[N+](CC)(CC)CC)c1OCC[N+](CC)(CC)CC,.,.,/,.,.,/
CCc1ccc(CNc2ccc(N3CCN(C(C)=O)CC3)cc2)cc1,.,?,.,.,16µM,.
CC(C)N(Cc1nccn1C)C(=O)c1cc(COc2ccc3ncccc3c2)on1,.,.,.,.,13µM,.
CC(C)CC(=O)NC(=S)Nc1cccc(NC(=O)c2ccccc2)c1,.,.,.,.,15µM,.
O=C(N/N=C\c1ccc(CNS(=O)(=O)c2ccc(Cl)cc2)o1)C(=O)Nc1ccc(Oc2ccccc2)cc1,.,?,.,.,16.4µM,.
CCOC(=O)c1ccc(N2N=C(C)/C(=C/C=C/c3ccco3)C2=O)cc1,.,.,.,.,.,.
O=C(Nc1ccc(Cl)c(S(=O)(=O)N2CCOCC2)c1)C1CCCC1,.,.,/,.,23µM,/
Cc1ccc(-n2c(SCC(=O)Nc3ccccc3-c3ccccc3)nnc2-c2cnccn2)cc1,.,/,/,/,/,/
COc1ccc(NS(=O)(=O)c2ccc(N3CCCC3=O)cc2)cn1,.,.,.,.,?,.
CC(C)C(=O)Nc1c(C(=O)N2CCN(c3ccccc3F)CC2)oc2ccccc12,.,.,.,.,.,/
Cc1ccc(S(=O)(=O)N2CCN(c3ncnc4sccc34)CC2)cc1C,.,.,/,.,?,/
CC(=O)NC(c1cc(Cl)c2ccccc2c1O)C(C)C (stereo unspecified),.,.,/,.,.,/
NC1=C(Cl)C(=O)c2ccc(S(N)(=O)=O)cc2C1=O,?,5.8µM,/,.,3.3µM,/
CC(C)CCN(C(=O)c1csnn1)C(C(=O)NC1CCCC1)c1ccc(F)cc1 (stereo unspecified),.,18µM,.,.,23µM,.
O=C(NC1CCCCN(Cc2ccc(Cl)cc2)C1=O)c1ccc(F)c(F)c1 (stereo unspecified),.,/,/,/,/,/
CCN1CCN(S(=O)(=O)c2cc(OCC(=O)NC3CCCCC3)c(C)cc2Cl)CC1,.,.,.,.,4.1µM,.
Fc1cccc(CNC(=S)OC2CCC23CCC(c2ccccc2)CC3)c1 (stereo unspecified),.,/,/,/,/,/
COc1cc(CNCCCO)ccc1OCC(=O)NC(C)(C)C,.,.,.,.,.,.
CC(C)(C)OC(=O)NCCCCCNC(=O)c1[nH]cnc1C(=O)NC1CCN(C(=O)OC(C)(C)C)CC1,.,.,/,.,20.6µM,/
O=S1(=O)C=C(SCc2cccc(Cl)c2)Nc2ccccc21,.,.,.,.,20.6µM,.
